# Read-outs that look alike come from different tables or passages of the source. Among all 13,000 compounds or so, about 3,200 (25%) showed an effect of 50% or more. The list shows a part of the results.
# System: P. falciparum stage V gametocytes
# Parameters: BacTiter-Glo ATP luminescence viability of purified stage V gametocytes in 384-well plates, per cent inhibition versus DMSO
# Details: 48 h, 5 µM, inhibitor
Structure (SMILES),% Inhibition [%],% Inhibition (% Inhibition) [%]
Brc1ccc(Nc2nc3ccccc3nc2Nc2ccc(Br)cc2)cc1 [TCMDC-125776],-38.43,
CC1(C)CCCN(C(=O)Cc2ccc3c(c2)CCCC3)C1CN1CC=CC1 (centres unmarked) [TCMDC-131637],3.216,
Cn1ccc2c3c(N)nc(N)nc3ccc21 [TCMDC-139863],5.526,
CN1CCN(c2ccnc3ccc(NC(=O)Nc4ccc(Cl)cc4)cc23)CC1 [TCMDC-139322],28.3,
CCOC(=O)N1NC(=O)N(c2ccccc2)C1(c1ccccc1)c1ccccc1 [TCMDC-142002],-11.41,
O=C(Nc1ccc(Cl)cc1)N(CC1CC2CCC(C1)N2Cc1ccc(C(F)(F)F)cc1)c1ccc(N2CCOCC2)c(F)c1 (centres unmarked) [TCMDC-135859],42.25,
N#Cc1ccc(N(CCOC(=O)c2ccc(Br)s2)Cc2ccccc2C(F)(F)F)cc1C(F)(F)F [TCMDC-135739],59.47,
COc1ccc(CNC(=O)C2Cc3ccccc3CN2Cc2ccc3ccccc3c2)cc1 (centres unmarked) [TCMDC-141565],-15.29,
O=C(NC1CC1)c1cnc(N2CCC(Cc3ccccc3)CC2)c(Cl)c1 [TCMDC-134606],6.713,
O=C(CN1CCN(C(C(=O)Nc2cc(C(F)(F)F)ccc2Cl)c2ccccc2)CC1)NC1CC1 (centres unmarked) [TCMDC-125267],8.518,
Nc1ccc2[nH]cc(C3CCN(CCC4CCN(C(=O)/C=C/c5ccc(Cl)c(Cl)c5)CC4)CC3)c2n1 [TCMDC-140062],107.7,
COc1cc2ccccc2c(OC)c1CCNCCCCNCCc1c(OC)cc2ccccc2c1OC [TCMDC-137842],116.9,
O=C(Nc1ccc(Cn2ncc(N3CCCNCC3)c(Cl)c2=O)cc1)Nc1ccc(-c2ccccc2)cc1 [TCMDC-141928],,-32.1
CCOC(=O)N1CCN(CCCCNc2c3ccc(Cl)cc3nc3ccc(OC)cc23)CC1.Cl [TCMDC-137579],70.35,
Cc1cc(NN=Cc2ccccc2Cl)c2ccccc2n1 [TCMDC-142059],-35.38,
CCc1cn2c3c(cc(C(=O)N[C@@H](Cc4ccccc4)[C@H](O)CNC(C)(C)c4cccc(OC)c4)cc13)N(C)S(=O)(=O)C2 [TCMDC-135393],41.96,
COc1ccc2nccc([C@@H](O)CN3CCC(NCCOc4ccncc4)CC3)c2c1 [TCMDC-140574],11.37,
COc1cc2nc(NCCc3ccccc3)nc(NC(C)c3ccccc3)c2cc1OC (centres unmarked) [TCMDC-135384],51.56,
CC(=O)Nc1ccc(CN2CCC(CNC(=O)c3cc(-c4cccc(Cl)c4)cs3)C2)cc1 (centres unmarked) [TCMDC-134457],-3.132,
Cc1ccc2nc(C)n(C3CCN(C(=O)Cc4ccc(F)c(F)c4)CC3)c2c1 [TCMDC-124793],84.63,
COc1cc2nc(N3CCC(CNC(=O)c4cccc5cccnc45)CC3)nc(N)c2cc1OC [TCMDC-138181],14.63,
Oc1ccc(Nc2nc(NCc3ccco3)c3ccccc3n2)cc1 [TCMDC-124015],-74.78,
CNC(=O)c1ccc2nc(-c3ccc(-c4ccccc4)cc3)n(CC3CCN(CC4CCCC4)CC3)c2c1 [TCMDC-136523],25.32,
O=C(NC1CCN(c2ccnc3ccccc23)C1)c1ccc(OC(F)(F)F)cc1 (centres unmarked) [TCMDC-133582],-7.681,

Structure (SMILES),% Inhibition [%],% Inhibition (% Inhibition) [%]
O=C1OC2(CCN(Cc3cccc(-c4ncc[nH]4)c3)CC2)CN1CCNCc1ccccc1 [TCMDC-136733],-38.21,
COc1cc(C(=O)N2C(c3nccs3)C(C(=O)N(OC)C(C)c3ccccc3)CC2(CC(C)C)C(=O)OC(C)(C)C)ccc1C(C)(C)C (centres unmarked) [TCMDC-135187],35.9,
CN1CCN(CCCN(Cc2ccc(-c3ccc(CNC4CCCC4)cc3)cc2)C(=O)CCC2CCCC2)CC1 [TCMDC-140560],99.06,
Cc1cccc2nc(-c3ccc(-c4cccc(CNCCNC(=O)c5ccnn5C)c4)s3)[nH]c12.O=C(O)C(F)(F)F [TCMDC-133015],-0.5354,
NCc1cccc(-c2ccccc2CNC2CCN(Cc3ccccc3)CC2)c1 [TCMDC-140467],102.5,
CCN(CC)CCCN1CCN(C(=O)c2cccc(-c3noc(C(F)(F)F)n3)c2)CC1 [TCMDC-132421],-5.247,
CC(C)c1ccc(-c2noc(SCC(=O)N3CCCCC3C)n2)cc1 (centres unmarked) [TCMDC-124745],-11.89,
O=C(c1cccc(-c2ccc(-c3nc4cc(C(F)(F)F)ccc4[nH]3)cc2)c1)N1CCCCC1CN1CCC(O)C1 (centres unmarked) [TCMDC-132345],-7.323,
O=C(Nc1cccc(-c2nn3ccccc3c2-c2ccnc(Nc3ccc(C(=O)N4CCOCC4)cc3)n2)c1)c1c(F)cccc1F [TCMDC-135910],-23.59,
Cc1cccc(OCCCCON2C(N)=NC(N)=NC2(C)C)c1C [TCMDC-131662],9.727,
COc1ccccc1CCNc1nc(C)cc(N[C@@H](CC(C)C)C(=O)Nc2ccccc2)n1 [TCMDC-134808],19.68,
Cc1ccc2sc(N3CCN(C(=O)c4ccc([N+](=O)[O-])o4)CC3)nc2c1C [TCMDC-124314],93.58,
COc1ccccc1N1CCN(CCCCNC(=O)c2ccc(NC(=O)c3ccc(C(F)(F)F)cc3)cc2)CC1 [TCMDC-138110],-20.18,
CCN(CC)CCN(Cc1ccc(-c2ccc(Br)cc2)cc1)C(=O)Cn1c(CCc2cccc(F)c2F)nc(=O)c2ccccc21 [TCMDC-141305],51.66,
CCOC(=O)c1[nH]c(-c2ccc(Cl)cc2)nc1NC(=S)NCCCN1CCOCC1 [TCMDC-138877],37.64,
Cc1cc(N2CCC(C)CC2)nc2cc(O)ccc12 [TCMDC-124413],-4.047,
COc1ccc(Cl)cc1NC(=O)C(C)Nc1ccc(-c2ccccc2)cc1 (stereo not drawn) [TCMDC-123559],-53.48,
COc1ccccc1/C=C/C(=O)NCCC1CCN(CCCCCNC(=O)/C=C/c2ccc(Cl)c(Cl)c2)CC1 [TCMDC-139999],48.92,
Cc1cccc2[nH]c(-c3cccc(-c4ccc(NC(=O)C5CCN(C)CC5)cc4)c3)nc12 [TCMDC-132189],100.5,
Cc1nc2nc(N)nc(N)c2c(C)c1Cc1cccc(C#N)c1 [TCMDC-137646],-13.13,
COc1ccc2nccc(NCC3(O)CCN(CCc4ccc5c(c4)OCCO5)CC3)c2n1 [TCMDC-141461],34.43,
COc1ccc(-c2nc(NC(=O)COc3ccc(C(C)=O)cc3)sc2C)cc1 [TCMDC-125108],2.358,
O=C(NCCCCN1CCC(c2ccc3c(c2OCCN2CCCC2=O)CCCC3)CC1)c1ccc(-c2ccc(C(F)(F)F)cc2)cc1 [TCMDC-138773],108.1,
CNc1ccc(CNCc2ccc(-c3ccc(-c4nc5cccc(C)c5[nH]4)cc3)cc2)cc1.O=C(O)C(F)(F)F [TCMDC-132984],83.67,

Structure (SMILES),% Inhibition [%],% Inhibition (% Inhibition) [%]
Cc1ccc(N2CCc3c(-c4cc5cccnc5nc4C)cc(C)nc32)c(Cl)c1 [TCMDC-136379],19.51,
CCC(C)CN1C(=O)C(c2ccccc2)(c2ccccc2)N=C1N (centres unmarked) [TCMDC-136799],-2.713,
c1cc(CNCCc2ccncc2)cc(-c2cccc(-c3nc4ccccc4[nH]3)c2)c1 [TCMDC-132858],84.49,
O=S(=O)(NC1=NCCC1)c1cccc(Nc2nc(C(F)(F)F)nc3ccccc23)c1 [TCMDC-124821],-4.384,
CCCNC(=O)c1cncc(-c2ccc(CNCCCc3ccccc3)cc2)c1 [TCMDC-134248],11.91,
CC1CN(Cc2ccc(-c3ccc(-c4nc5ccccc5[nH]4)cc3)cc2)CC(C)O1.O=C(O)C(F)(F)F (centres unmarked) [TCMDC-133828],-35.16,
COc1cc2c(cc1OC)C(C(=O)c1ccccc1)=NCC2.Cl [TCMDC-141993],35.87,
COc1ccccc1NS(=O)(=O)c1cc(C(=O)Nc2ccc(N3CCOCC3)c(S(=O)(=O)Nc3ccccc3Cl)c2)ccc1Cl [TCMDC-125591],13,
O=C(NCCCCCN1CCC(c2c[nH]c3ccccc23)CC1)c1ccc(-c2cccnc2)cc1 [TCMDC-139183],113.1,
CC1CN(c2cnn(Cc3cccc(NC(=O)Nc4ccc(F)cc4[N+](=O)[O-])c3)c(=O)c2Cl)CC(C)N1 (centres unmarked) [TCMDC-141934],17.4,
CC(=O)c1nccc(C)c1N [TCMDC-139307],-14.24,
O=C(Nc1ccc(C(F)(F)F)cc1)c1cccc(S(=O)(=O)NCC2CCCN(CC3CCCCC3)C2)c1 (centres unmarked) [TCMDC-133673],-19.66,
CNC(=O)c1ccccc1Nc1nc(Nc2cccc(CS(C)(=O)=O)c2)ncc1C [TCMDC-133809],64.95,
Cc1cc2ccccc2n1CC(=O)N1CC(C(=O)N2CCCCC2)Oc2ccccc21 (centres unmarked) [TCMDC-125253],84.5,
CCn1ccc2c(N3CCCC3=O)cc(C(=O)N[C@@H](Cc3ccccc3)[C@H](O)CNC(C)(C)CCCC(C)C)cc21 [TCMDC-135313],55.34,
Cc1cccc2[nH]c(-c3cccc(-c4ccc(NC(=O)COC(C)C)cc4)c3)nc12 [TCMDC-137038],26.32,
CS(=O)(=O)CCNCc1nc(-c2ccc3c(Nc4ccc(F)c(O)c4)ccnc3c2)cs1 [TCMDC-138437],-66.48,
O=S(=O)(NCCCN1CCOCC1)c1ccc2nccc(Nc3ccc(Oc4ccccc4)cc3)c2c1 [TCMDC-138692],-57.28,
O=C(Nc1ccc(Cn2ncc(N3CCCNCC3)c(Cl)c2=O)cc1)Nc1ccc(-c2ccccc2)cc1 [TCMDC-141927],,-25.81
CCCCN1CCN(c2cc(NS(=O)(=O)c3ccc(C(=O)Nc4ccc(C(F)(F)F)cc4)cc3)ccc2OC)CC1 [TCMDC-141777],-10.1,
N#CC(c1ccc(Br)cc1)c1ccc2c(C(F)(F)F)cc(C(F)(F)F)nc2n1 (stereo not drawn) [TCMDC-123754],9.304,
COc1ccc(NC(=O)Nc2cc(C)nc3ccccc23)cc1Cl [TCMDC-139820],-57.55,
CCn1cnc2c(N3CCCCS3(=O)=O)cc(C(=O)N[C@@H](Cc3ccccc3)[C@H](O)CNC3CCOCC3)cc21 [TCMDC-135662],16.67,

# Reference: paper PMC4552634, “A New Set of Chemical Starting Points with Plasmodium falciparum Transmission-Blocking Potential for Antimalarial Drug Discovery” (PLoS ONE, 2015)
